One may read the AC50 as the midpoint of the concentration-response curve, whichever way the signal moves.

Our source for the AC50 and outcome values is PubChem BioAssay (EPA / NIEHS).

SMILES strings stand for the structures. Inconclusive results are not listed. Calls of active or inactive are those of the source. The calls were made as follows: active = hit-call score of the fitted dose curve at least 0.9, where 1 is the maximum; inconclusive = response in the unintended direction; inactive = score below 0.9.

Sequence of Bile acid receptor (Homo sapiens) (Q96RI1 whole entry, looked up, the tested form may be a part): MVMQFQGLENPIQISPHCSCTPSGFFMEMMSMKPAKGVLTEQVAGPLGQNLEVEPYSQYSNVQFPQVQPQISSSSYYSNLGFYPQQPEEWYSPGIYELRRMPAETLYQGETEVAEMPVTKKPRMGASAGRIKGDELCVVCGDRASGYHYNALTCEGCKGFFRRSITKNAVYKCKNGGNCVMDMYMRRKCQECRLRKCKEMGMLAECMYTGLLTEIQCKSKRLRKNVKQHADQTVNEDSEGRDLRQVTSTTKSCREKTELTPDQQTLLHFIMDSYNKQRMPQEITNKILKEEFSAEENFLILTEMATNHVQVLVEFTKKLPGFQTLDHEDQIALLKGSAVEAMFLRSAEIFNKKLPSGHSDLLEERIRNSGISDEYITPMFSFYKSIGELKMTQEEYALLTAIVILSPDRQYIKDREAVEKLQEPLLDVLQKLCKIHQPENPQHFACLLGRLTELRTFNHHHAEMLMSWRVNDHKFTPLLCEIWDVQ

The assay concerns the target Bile acid receptor (Homo sapiens) (UniProt Q96RI1). As to the kind of experiment: OT_FXR_FXRSRC1_1440: Odyssey Thera (OT) 24-hour HEK293T Protein-Complementation Assay for Farnesoid X receptor/SRC-1 Co-activator (AID 2283384). The essentials: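 Protein-fragment complementation: FXR and SRC-1 fused to reporter fragments that reassemble on interaction, read by fluorescence intensity. Human HEK293T cells measured 24 h post-dose; positive-direction fit versus DMSO.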
On to `CC1(C)CCC(Cc2ccc(Cl)cc2)C1(O)Cn1cncn1` (stereo not given), for which the concentration at half-maximal activity (AC50) is 31.6 µM (active).

Take `C=C(C)C(=O)[O][Sn]([CH2]CCC)([CH2]CCC)[CH2]CCC`: the result was inactive.

As for `CCOP(=S)(OCC)Oc1nc(Cl)c(Cl)cc1Cl`, the AC50 was 76.4 µM (active).

`[O-][Cl+2]([O-])O`: the compound was called inactive.

For `COP(=O)(OC)O/C(=C\Cl)c1cc(Cl)c(Cl)cc1Cl`, the outcome was inactive.

For `CC(=O)[O][Hg][c]1ccccc1`, the AC50 is 0.2 µM (active).

In the case of `O=C1C2(Cl)C3(Cl)C4(Cl)C(Cl)(Cl)C5(Cl)C3(Cl)C1(Cl)C5(Cl)C24Cl` (stereo not given), the AC50 was 10.8 µM (active).

`CC(C)C1CCC(Cc2ccc(Cl)cc2)C1(O)Cn1cncn1` (stereo not given): the AC50 is 11.2 µM (active).

`Clc1ccc(C2(Cn3cncn3)CC(Br)CO2)c(Cl)c1` (stereo not given): the compound was classed as inactive.

On to `Fc1ccc(C2(Cn3cncn3)OC2c2ccccc2Cl)cc1` (stereo not given), for which the AC50 is 18.9 µM (active).
